Results filed as inconclusive are left out. A structure can be active in one record and inactive in another. Calls of active or inactive are those of the source. The calls were made as follows, unless noted: active = hit-call score of the fitted dose curve at least 0.9, where 1 is the maximum; inconclusive = response in the unintended direction; inactive = score below 0.9.
Experiments:
[1] = ATG_VDRE_CIS: Attagene CIS-FACTORIAL HepG2 Assay for human Vitamin D Receptor Element (VDRE) (AID 2282968; active = hit-call score of the fitted dose curve at least 0.9, where 1 is the maximum; inactive = score below 0.9); conditions: HepG2 VDRE cis-reporter transcription, actives raise or lower the signal
Summary of the method: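 Measures endogenous factor activity through cis-element-driven reporter transcripts in transiently transfected HepG2. Cells are treated 24 h; reporter mRNA is quantified by RT-PCR and capillary electrophoresis; fitting is bidirectional.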

[2] = target: X-box-binding protein 1 (Homo sapiens) (UniProt P17861); experiment: ATG_Xbp1_CIS: Attagene CIS-FACTORIAL HepG2 Assay for human X-box Binding Protein 1 (XBP1) (AID 2282972; active = hit-call score of the fitted dose curve at least 0.9, where 1 is the maximum; inactive = score below 0.9); conditions: HepG2 XBP1 cis-element reporter, Attagene multiplex; actives raise or lower the signal
Chain of X-box-binding protein 1 (Homo sapiens) (P17861 whole entry, looked up): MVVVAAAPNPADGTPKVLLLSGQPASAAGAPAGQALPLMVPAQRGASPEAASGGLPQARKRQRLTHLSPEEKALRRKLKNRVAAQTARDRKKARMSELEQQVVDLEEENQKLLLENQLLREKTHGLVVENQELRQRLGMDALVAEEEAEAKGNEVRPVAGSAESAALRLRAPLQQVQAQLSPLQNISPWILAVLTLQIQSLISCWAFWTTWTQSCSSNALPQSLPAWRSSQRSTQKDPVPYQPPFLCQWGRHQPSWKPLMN
Summary of the method: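 Reporter transcripts were quantified by RT-PCR with fluorescent primer extension and capillary electrophoresis after 24 h chemical exposure. Cells: transiently transfected HepG2 carrying cis-regulated reporter constructs; data fitted bidirectionally relative to DMSO.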

[3] = ATG_M_19_TRANS: Attagene TRANS-FACTORIAL HepG2 Assay for M19 Transcription Factor (Internal Marker) (AID 2282974); conditions: HepG2 Attagene TRANS-FACTORIAL M19 internal marker reporter
Summary of the method: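 Gain-of-signal in reporter mRNA, relative to DMSO, was scored from capillary electrophoresis fluorescence. HepG2 cells carried transiently transfected multiple reporter transcription units and were incubated with test chemicals for 24 h.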

[4] = target: Glucocorticoid receptor (Homo sapiens) (UniProt P04150); experiment: ATG_GR_TRANS: Attagene TRANS-FACTORIAL HepG2 Assay for human Glucocorticoid Receptor (GR) (AID 2282978); conditions: HepG2 Attagene TRANS GR reporter, mRNA transcription;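 also: activators score as hits since higher reporter transcript over DMSO is fitted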
Summary of the method: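 HepG2 transient transfection, multiple reporter units, GAL4-UAS under NR-GAL4 chimera control. 24 h treatment. Reporter mRNA by RT-PCR/CE fluorescence, DMSO as negative control.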

[5] = target: Oxysterols receptor LXR-beta (Homo sapiens) (UniProt P55055); experiment: ATG_LXRb_TRANS: Attagene TRANS-FACTORIAL HepG2 Assay for human Liver X Receptor beta (LXRb) (AID 2282981); conditions: HepG2 Attagene TRANS GAL4-LXRb reporter, mRNA
Chain of Oxysterols receptor LXR-beta (Homo sapiens) (P55055 whole entry, looked up, the tested form may be a part): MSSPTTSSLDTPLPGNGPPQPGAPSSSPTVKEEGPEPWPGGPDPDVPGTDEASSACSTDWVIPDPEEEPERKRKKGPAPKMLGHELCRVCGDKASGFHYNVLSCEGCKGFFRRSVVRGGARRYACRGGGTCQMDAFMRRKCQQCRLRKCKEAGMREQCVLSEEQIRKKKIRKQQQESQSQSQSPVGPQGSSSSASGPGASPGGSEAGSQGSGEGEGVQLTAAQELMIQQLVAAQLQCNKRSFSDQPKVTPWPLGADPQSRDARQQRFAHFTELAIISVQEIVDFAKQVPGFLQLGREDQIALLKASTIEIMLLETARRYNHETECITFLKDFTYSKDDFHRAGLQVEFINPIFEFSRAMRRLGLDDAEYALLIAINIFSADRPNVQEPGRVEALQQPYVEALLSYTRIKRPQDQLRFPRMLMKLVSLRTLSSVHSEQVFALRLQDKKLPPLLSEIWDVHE
Summary of the method: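 After 24 h of chemical treatment, transfected HepG2 cells yield total RNA; reporter cDNA is PCR-amplified, FAM-labelled, HpaI-cut and run on capillary electrophoresis. Signal reflects chimeric LXRb-Gal4 activity on GAL4-UAS reporters.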

[6] = target: Hepatocyte nuclear factor 4-alpha (Homo sapiens) (UniProt P41235); experiment: ATG_HNF4a_TRANS: Attagene TRANS-FACTORIAL HepG2 Assay for human Hepatocyte Nuclear Factor 4 alpha (HNF4a) (AID 2282982); conditions: HepG2 HNF4a transactivation reporter, mRNA readout
Chain of Hepatocyte nuclear factor 4-alpha (Homo sapiens) (P41235 whole entry, looked up): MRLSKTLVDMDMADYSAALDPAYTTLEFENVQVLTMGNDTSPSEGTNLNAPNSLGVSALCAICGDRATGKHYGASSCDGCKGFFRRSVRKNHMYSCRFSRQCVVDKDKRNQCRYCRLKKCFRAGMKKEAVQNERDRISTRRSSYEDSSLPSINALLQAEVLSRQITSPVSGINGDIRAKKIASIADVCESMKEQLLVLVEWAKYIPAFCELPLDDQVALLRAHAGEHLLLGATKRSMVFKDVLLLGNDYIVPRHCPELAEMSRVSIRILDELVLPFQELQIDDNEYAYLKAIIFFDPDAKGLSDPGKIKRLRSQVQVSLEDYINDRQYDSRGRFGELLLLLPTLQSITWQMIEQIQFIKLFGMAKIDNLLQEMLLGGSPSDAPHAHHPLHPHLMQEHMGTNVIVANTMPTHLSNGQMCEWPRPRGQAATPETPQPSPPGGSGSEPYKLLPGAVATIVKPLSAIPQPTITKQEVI
Summary of the method: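 Multiplexed reporter assay: transfected HepG2, 24 h exposure, total RNA → oligo(dT) RT → PCR → 6-FAM extension → HpaI digest → CE fluorescence. DMSO = negative control.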

[7] = ATG_M_06_TRANS: Attagene TRANS-FACTORIAL HepG2 Assay for M06 Transcription Factor (Internal Marker) (AID 2282983); conditions: HepG2 Attagene TRANS M06 internal marker reporter;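 also: reporter transcript level by RT-PCR then capillary electrophoresis fluorescence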
Summary of the method: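 Background-control reporter readout: after 24 h chemical exposure of transiently transfected HepG2 (GAL4-UAS reporter units), mRNA quantified by RT-PCR with fluorescent labeling and capillary electrophoresis. Gain-of-signal fitting against DMSO baseline.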

[8] = ATG_M_32_TRANS: Attagene TRANS-FACTORIAL HepG2 Assay for M32 Transcription Factor (Internal Marker) (AID 2282984); conditions: HepG2 Attagene TRANS M32 internal marker reporter;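 also: transcript level of a background control reporter unit measured by RT-PCR and capillary electrophoresis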
Summary of the method: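 Cell-based TRANS-format assay in HepG2: exogenous chimeric GAL4 reporter units transiently expressed, compounds applied 24 h. Reporter mRNA detected by RT-PCR plus capillary electrophoresis; this readout is an internal background marker.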

[9] = target: Nuclear receptor subfamily 4 group A member 2 (Homo sapiens) (UniProt P43354); experiment: ATG_NURR1_TRANS: Attagene TRANS-FACTORIAL HepG2 Assay for human Nuclear Receptor Related Protein 1 (NURR1) (AID 2282985); conditions: HepG2 Attagene TRANS reporter, mRNA readout
Summary of the method: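 Measures transcriptional activation by an exogenous NR-Gal4 chimera in transfected HepG2 liver cells. After 24 h, reporter RNA is reverse-transcribed, amplified and resolved by capillary electrophoresis; DMSO defines baseline.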

[10] = target: Transcriptional activator Myb (Homo sapiens) (UniProt P10242); experiment: ATG_Myb_CIS: Attagene CIS-FACTORIAL HepG2 Assay for human Myeloblastosis (Myb) Proto-Oncogene Transcription Factor (AID 2282986; active = hit-call score of the fitted dose curve at least 0.9, where 1 is the maximum; inactive = score below 0.9); conditions: HepG2 Attagene CIS-FACTORIAL Myb reporter transcription; actives raise or lower the signal
Summary of the method: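 Multiplexed cis-reporter system in HepG2: transient transfection, 24 h treatment, mRNA readout by RT-PCR and capillary electrophoresis. Both increases and decreases are scored versus DMSO negative control.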

[11] = target: Nuclear respiratory factor 1 (Homo sapiens) (UniProt Q16656); experiment: ATG_NRF1_CIS: Attagene CIS-FACTORIAL HepG2 Assay for human Nuclear Respiratory Factor 1 (NRF1) Orphan Gene (AID 2282987; active = hit-call score of the fitted dose curve at least 0.9, where 1 is the maximum; inactive = score below 0.9); conditions: HepG2 NRF1 cis-element reporter, Attagene multiplex; actives raise or lower the signal
Chain of Nuclear respiratory factor 1 (Homo sapiens) (Q16656 whole entry, looked up): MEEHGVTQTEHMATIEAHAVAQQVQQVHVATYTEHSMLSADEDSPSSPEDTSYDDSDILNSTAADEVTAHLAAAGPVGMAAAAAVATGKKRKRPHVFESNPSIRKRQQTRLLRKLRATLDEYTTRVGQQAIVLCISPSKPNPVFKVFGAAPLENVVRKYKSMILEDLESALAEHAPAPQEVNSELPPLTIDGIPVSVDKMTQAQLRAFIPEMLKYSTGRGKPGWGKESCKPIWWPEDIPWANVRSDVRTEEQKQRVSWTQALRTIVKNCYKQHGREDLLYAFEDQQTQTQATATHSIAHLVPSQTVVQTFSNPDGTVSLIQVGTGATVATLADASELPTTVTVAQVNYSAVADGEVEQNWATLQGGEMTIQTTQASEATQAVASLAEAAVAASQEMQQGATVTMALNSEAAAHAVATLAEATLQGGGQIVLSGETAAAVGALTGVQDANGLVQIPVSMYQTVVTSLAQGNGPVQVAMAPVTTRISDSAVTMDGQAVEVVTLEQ
Summary of the method: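 Endogenous factor activity was captured via cis-element-driven reporter transcripts in HepG2 cells. Following 24 h chemical treatment, transcripts were quantified by RT-PCR and capillary electrophoresis.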

[12] = ATG_NFI_CIS: Attagene CIS-FACTORIAL HepG2 Assay for human Nuclear Factor I (NFI) (AID 2282989; active = hit-call score of the fitted dose curve at least 0.9, where 1 is the maximum; inactive = score below 0.9); conditions: HepG2 cis-regulatory reporter, NFI response element transcription; actives raise or lower the signal
Summary of the method: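 Read-out: reporter mRNA via RT-PCR plus capillary electrophoresis with fluorescence detection. Transiently transfected HepG2 (endogenous TF activity on cis promoters), 24 h compound exposure; gain or loss of signal fitted against DMSO.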

[13] = target: Nuclear receptor subfamily 1 group I member 3 (Homo sapiens) (UniProt Q14994); experiment: ATG_CAR_TRANS: Attagene TRANS-FACTORIAL HepG2 Assay for human Constitutive Androstane Receptor (CAR) (AID 2282969); conditions: HepG2 Attagene TRANS-FACTORIAL CAR reporter;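 also: activators raise reporter mRNA above DMSO so AC50 marks induction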
Chain of Nuclear receptor subfamily 1 group I member 3 (Homo sapiens) (Q14994 whole entry, looked up, the tested form may be a part): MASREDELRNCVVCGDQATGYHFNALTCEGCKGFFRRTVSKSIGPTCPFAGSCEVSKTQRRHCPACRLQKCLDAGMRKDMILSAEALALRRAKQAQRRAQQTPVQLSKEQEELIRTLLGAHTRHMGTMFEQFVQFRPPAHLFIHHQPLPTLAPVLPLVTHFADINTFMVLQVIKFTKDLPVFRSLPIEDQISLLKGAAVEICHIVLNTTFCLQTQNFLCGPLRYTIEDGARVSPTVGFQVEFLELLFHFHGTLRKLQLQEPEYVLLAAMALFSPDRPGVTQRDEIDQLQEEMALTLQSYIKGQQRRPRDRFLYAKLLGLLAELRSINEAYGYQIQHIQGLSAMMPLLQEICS
Summary of the method: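 Signal is reporter mRNA induction relative to DMSO, measured 24 h after dosing by RT-PCR with fluorescent primer extension and capillary electrophoresis. Human HepG2 liver cells carried transiently transfected chimeric NR-Gal4/GAL4-UAS reporter constructs.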

[14] = target: Estrogen receptor (Homo sapiens) (UniProt P03372); experiment: ATG_ERa_TRANS: Attagene TRANS-FACTORIAL HepG2 Assay for human Estrogen Receptor alpha (ERa) (AID 2282970); conditions: HepG2 Attagene TRANS ERa GAL4 reporter, mRNA
Chain of Estrogen receptor (Homo sapiens) (P03372 whole entry, looked up, the tested form may be a part): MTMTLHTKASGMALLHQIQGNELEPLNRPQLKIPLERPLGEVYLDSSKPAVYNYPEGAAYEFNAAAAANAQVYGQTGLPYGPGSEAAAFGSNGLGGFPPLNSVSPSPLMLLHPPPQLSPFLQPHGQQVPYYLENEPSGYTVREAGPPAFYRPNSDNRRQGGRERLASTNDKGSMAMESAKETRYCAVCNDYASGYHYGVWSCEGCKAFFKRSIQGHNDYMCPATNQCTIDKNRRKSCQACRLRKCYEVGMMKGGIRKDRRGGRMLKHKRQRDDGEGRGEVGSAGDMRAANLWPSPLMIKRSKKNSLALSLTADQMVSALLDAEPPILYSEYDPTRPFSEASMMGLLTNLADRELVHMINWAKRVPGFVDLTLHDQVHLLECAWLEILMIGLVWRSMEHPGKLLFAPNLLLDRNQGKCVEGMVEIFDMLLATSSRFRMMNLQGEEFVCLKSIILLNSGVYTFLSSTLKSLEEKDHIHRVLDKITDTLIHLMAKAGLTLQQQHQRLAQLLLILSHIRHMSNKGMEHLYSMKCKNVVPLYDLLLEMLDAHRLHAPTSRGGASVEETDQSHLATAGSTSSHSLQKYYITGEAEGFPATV
Summary of the method: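 Reporter transcripts were measured 24 h after dosing by RT-PCR with fluorescent primer extension and capillary electrophoresis. The system is transiently transfected HepG2 expressing exogenous NR-Gal4 chimeras driving GAL4-UAS reporters; DMSO is the baseline.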

[15] = ATG_GAL4_TRANS: Attagene TRANS-FACTORIAL HepG2 Assay for GAL4 (Internal Marker) (AID 2282976); conditions: HepG2 Attagene TRANS GAL4 internal marker reporter
Summary of the method: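 In transfected human HepG2 liver cells dosed 24 h, GAL4 reporter mRNA serves as a baseline marker. Detection by RT-PCR with fluorescent capillary electrophoresis, activity fitted upward relative to DMSO.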

[16] = target: Steroid hormone receptor ERR1 (Homo sapiens) (UniProt P11474); experiment: ATG_ERRa_TRANS: Attagene TRANS-FACTORIAL HepG2 Assay for human Estrogen-Related Receptor alpha (ERRa) (AID 2282971); conditions: HepG2 Attagene TRANS reporter, ERRa transactivation
Chain of Steroid hormone receptor ERR1 (Homo sapiens) (P11474 whole entry, looked up, the tested form may be a part): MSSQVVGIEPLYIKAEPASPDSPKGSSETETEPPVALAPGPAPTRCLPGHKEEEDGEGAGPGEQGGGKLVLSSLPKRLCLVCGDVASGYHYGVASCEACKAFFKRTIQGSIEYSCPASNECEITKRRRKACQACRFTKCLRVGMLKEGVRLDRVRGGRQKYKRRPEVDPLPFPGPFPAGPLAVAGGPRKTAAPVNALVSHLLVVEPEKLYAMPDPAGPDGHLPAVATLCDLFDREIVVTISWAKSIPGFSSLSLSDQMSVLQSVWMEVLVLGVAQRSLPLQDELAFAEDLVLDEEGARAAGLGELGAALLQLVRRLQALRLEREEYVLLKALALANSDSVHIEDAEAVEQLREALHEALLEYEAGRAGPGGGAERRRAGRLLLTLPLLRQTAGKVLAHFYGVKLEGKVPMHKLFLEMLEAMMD
Summary of the method: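 Reporter transcripts from ERRa-Gal4 chimera activity measured in transiently transfected human HepG2 cells 24 hours after dosing, using RT-PCR with 6-FAM primer extension, HpaI digestion and capillary electrophoresis; DMSO is baseline.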

[17] = target: Estrogen-related receptor gamma (Homo sapiens) (UniProt P62508); experiment: ATG_ERRg_TRANS: Attagene TRANS-FACTORIAL HepG2 Assay for human Estrogen-Related Receptor gamma (ERRg) (AID 2282977); conditions: HepG2 Attagene TRANS reporter, ERRg transactivation;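 also: hits increase reporter signal over DMSO so potencies reflect activators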
Chain of Estrogen-related receptor gamma (Homo sapiens) (P62508 whole entry, looked up, the tested form may be a part): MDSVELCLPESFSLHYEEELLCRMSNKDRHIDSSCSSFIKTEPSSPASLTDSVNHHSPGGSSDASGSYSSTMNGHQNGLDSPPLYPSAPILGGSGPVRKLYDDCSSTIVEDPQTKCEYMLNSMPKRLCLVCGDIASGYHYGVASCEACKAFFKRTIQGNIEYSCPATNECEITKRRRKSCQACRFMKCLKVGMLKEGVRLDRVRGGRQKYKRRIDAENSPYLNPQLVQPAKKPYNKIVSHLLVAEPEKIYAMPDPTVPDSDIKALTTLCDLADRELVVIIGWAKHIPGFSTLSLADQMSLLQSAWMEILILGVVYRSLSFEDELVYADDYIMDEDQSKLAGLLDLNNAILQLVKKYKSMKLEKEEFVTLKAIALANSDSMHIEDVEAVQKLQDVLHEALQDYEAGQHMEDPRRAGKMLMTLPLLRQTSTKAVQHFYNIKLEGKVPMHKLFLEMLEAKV
Summary of the method: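 Readout: fluorescent reporter-mRNA fragments resolved by capillary electrophoresis after RT-PCR and HpaI cut. Cells: transiently transfected HepG2 carrying GAL4-UAS reporters driven by exogenous NR-Gal4 chimeras, dosed 24 h. Activity fitted upward relative to DMSO baseline.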

[18] = target: Bile acid receptor (Homo sapiens) (UniProt Q96RI1); experiment: ATG_FXR_TRANS: Attagene TRANS-FACTORIAL HepG2 Assay for Farnesoid X Receptor (FXR) (AID 2282979); conditions: HepG2 Attagene TRANS FXR-GAL4 reporter transcription;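 also: hits raise reporter mRNA above DMSO so AC50 marks FXR activation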
Chain of Bile acid receptor (Homo sapiens) (Q96RI1 whole entry, looked up, the tested form may be a part): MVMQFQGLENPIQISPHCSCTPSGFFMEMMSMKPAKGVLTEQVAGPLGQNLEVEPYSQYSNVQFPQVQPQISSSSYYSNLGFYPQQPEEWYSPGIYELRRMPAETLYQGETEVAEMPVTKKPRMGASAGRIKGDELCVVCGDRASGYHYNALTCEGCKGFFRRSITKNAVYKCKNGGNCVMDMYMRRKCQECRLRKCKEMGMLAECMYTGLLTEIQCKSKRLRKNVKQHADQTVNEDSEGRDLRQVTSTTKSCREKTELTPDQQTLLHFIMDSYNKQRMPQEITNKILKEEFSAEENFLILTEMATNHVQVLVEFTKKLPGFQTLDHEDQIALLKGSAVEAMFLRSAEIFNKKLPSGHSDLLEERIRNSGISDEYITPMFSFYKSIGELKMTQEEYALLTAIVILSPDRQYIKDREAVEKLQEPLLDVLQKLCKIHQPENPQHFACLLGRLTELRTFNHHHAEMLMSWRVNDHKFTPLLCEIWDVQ
Summary of the method: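 Reporter transcripts from transfected HepG2 cells were measured 24 h after dosing, using RT-PCR with capillary electrophoresis of 6-FAM-labelled fragments. The read-out reflects activity of exogenous FXR-Gal4 chimera on GAL4-UAS units, with induction relative to DMSO.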

[19] = target: Oxysterols receptor LXR-alpha (Homo sapiens) (UniProt Q13133); experiment: ATG_LXRa_TRANS: Attagene TRANS-FACTORIAL HepG2 Assay for human Liver X Receptor alpha (LXRa) (AID 2282980); conditions: HepG2 Attagene TRANS reporter, LXRa transactivation
Chain of Oxysterols receptor LXR-alpha (Homo sapiens) (Q13133 whole entry, looked up, the tested form may be a part): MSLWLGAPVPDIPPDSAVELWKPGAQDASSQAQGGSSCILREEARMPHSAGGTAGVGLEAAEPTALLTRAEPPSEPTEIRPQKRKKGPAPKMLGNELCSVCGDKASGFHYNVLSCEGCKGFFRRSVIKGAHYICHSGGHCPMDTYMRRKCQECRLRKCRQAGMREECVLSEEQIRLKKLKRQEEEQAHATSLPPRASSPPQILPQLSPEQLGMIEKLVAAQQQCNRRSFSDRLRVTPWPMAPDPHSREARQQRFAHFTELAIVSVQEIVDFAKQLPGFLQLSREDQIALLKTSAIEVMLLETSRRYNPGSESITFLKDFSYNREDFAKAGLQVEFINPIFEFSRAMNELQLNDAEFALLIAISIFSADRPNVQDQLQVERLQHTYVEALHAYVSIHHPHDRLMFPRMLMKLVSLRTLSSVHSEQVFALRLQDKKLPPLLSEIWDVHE
Summary of the method: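 Chemical-induced reporter mRNA measured by RT-PCR with fluorescent labelling and capillary electrophoresis after 24 h dosing of transiently transfected HepG2 cells expressing exogenous NR-Gal4 chimeras; increases scored against DMSO baseline.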

Measured: AC50

CCCCCCCCCCCC[N+](C)(C)Cc1ccccc1
inactive: [1] | [2] | [3] | [4] | [5] | [6] | [7] | [8] | [9] | [10] | [11] | [12]
active: [1] 13.2 µM | [2] 11.1 µM | [3] 168 µM | [10] 11.1 µM

CCCCCCCCCCCCCCCC(=O)OC
not listed: [3] | [4] | [7] | [9] | [16] | [17] | [18] | [19]
inactive: all other assays above

CCOCCOCC
not listed: [3] | [4] | [7] | [15] | [16] | [17] | [18] | [19]
inactive: all other assays above

c1cc2cccc3c4cccc5cccc(c(c1)c23)c54
not listed: [3] | [5] | [6] | [7] | [8] | [9] | [15] | [19]
inactive: all other assays above

COc1cccc(O)c1
inactive: [1] | [13] | [14] | [15] | [19] | [7] | [8] | [9] | [10] | [12]

COc1cc(OC)nc(NC(=O)NS(=O)(=O)Nc2ccccc2C(=O)N(C)C)n1
not listed: [3] | [8] | [15] | [16] | [17] | [19]
inactive: all other assays above

CCCCCCC(C)(C)C(=O)O
active: [1] 73.2 µM | [14] 26.4 µM
inactive: [13] | [2] | [17] | [7] | [8] | [10] | [11] | [12]

O=C1c2ccccc2C(=O)c2c(O)c(O)cc(O)c21
not listed: [9] | [11] | [14] | [15] | [19]
inactive: all other assays above

FC(OC(F)(F)C(F)(F)C(F)(F)F)C(F)(F)F (stereo not given)
not listed: [6] | [8] | [9] | [15]
inactive: all other assays above

Cc1cncc(C)c1
inactive: [1] | [13] | [16] | [2] | [3] | [17] | [6] | [10] | [12]

Cc1ccc(N=Nc2c(O)ccc3ccccc23)c(C)c1
active: [1] 2.55 µM | [14] 6.5 µM
not listed: [9] | [15] | [16] | [17] | [18] | [19]
inactive: all other assays above

CCOC(OCC)C(=O)c1ccccc1
active: [14] 32.2 µM
not listed: [5] | [7] | [15]
inactive: all other assays above

Oc1cccc2c(O)cccc12
active: [14] 11.1 µM
not listed: [3] | [6] | [11] | [16] | [18]
inactive: all other assays above

Nc1cc(Cl)c(-c2cc(Cl)c(N)cc2Cl)cc1Cl
active: [1] 2.96 µM | [2] 11.1 µM | [18] 11.1 µM | [12] 17.3 µM
not listed: [6] | [7] | [11] | [15] | [16] | [19]
inactive: all other assays above

Oc1cc2ccccc2cc1O
not listed: [5] | [7] | [8] | [15] | [16] | [17] | [18]
inactive: all other assays above

FC(F)(F)N1C(F)(F)C(F)(F)OC(F)(F)C1(F)F
not listed: [3] | [7] | [9] | [16] | [17] | [19]
inactive: all other assays above

C=COC(=O)C(C)(C)CCCCCC
active: [14] 41 µM
inactive: [1] | [13] | [2] | [4] | [18] | [6] | [8] | [10] | [11] | [12]

CC(C)(C)c1ccc(CCC=O)cc1
active: [14] 74 µM
inactive: [1] | [13] | [2] | [4] | [18] | [8] | [10] | [11] | [12]

CC(C)CCOCCC(C)C
not listed: [2] | [3] | [6] | [7] | [8] | [15] | [17] | [19]
inactive: all other assays above

O=C(Nc1cccc([N+](=O)[O-])c1)c1cc2ccccc2cc1O
not listed: [4] | [7] | [8] | [14] | [15] | [19]
inactive: all other assays above

CCC(C)c1nccnc1OC (stereo not given)
not listed: [6] | [9] | [14] | [17] | [18]
inactive: all other assays above

— PubChem BioAssay (EPA / NIEHS)
